# In PubChem BioAssay (NCI):
# Compounds without any hit were thinned out: in the full panel of roughly 83,000, 20% have a hit.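 Compound tested at a single concentration for 48 hours in 96-well plates; a percent growth value below 10 was scored as active.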 Calls of active or inactive are those of the source.
# Tested on: HCT-15 colon
# Experiment: NCI-60 one-dose screen, 48 h (100 = growth as untreated, 0 = no growth, -100 = all killed)
# Details: 10 µM unless noted
# Procedure: Growth inhibition of the HCT-15 human tumor cell line is measured as a screen for anti-cancer activity. Cells are grown in 96 well plates and exposed to the test compound for 48 hours. Compounds are tested at a single concentration, which is 10^-5 M for most compounds. The reported endpoint is percent growth (GI% or GIPRCNT), where numbers from 0 - 100% represent growth inhibition, and numbers from -100% - 0 represent cell death. For example, a value of 40 represents 60% growth inhibition. A value of 0 means no net growth occurred over the course of the experiment. A value of -40 indicates 40% of cells at the beginning of the experiment died by the end of the experiment. A value of -100 means all cells are dead at the end of the experiment.
# NCI-60 Human Tumor Cell Lines Screen was performed using the standard one-dose NCI protocol, which is described in more detail at https://dtp.cancer.gov/discovery_development/nci-60/default.htm.
# Compounds with GIPRCNT values below 10 were considered active. Activity score was based on GIPRCNT using the following formula: […]
# Score is 0 for GIPRCNT values of 100 or above, 50 for GIPRCNT values of 0, and 100 for GIPRCNT values of -100.
row,Compound,growth
1,COc1cc(NS(=O)(=O)c2ccc(N)cc2)ncn1,108% (inactive)
2,Fc1ccc(Nc2ncnc3ccc(-c4cn[nH]c4)cc23)cc1Cl,60.4% (inactive)
3,C=C1C(=O)O[C@H]2[C@H]1CC/C(COC(=O)CCCC(=O)OC/C1=C/CC[C@@]3(C)O[C@H]3[C@H]3OC(=O)C(=C)[C@@H]3CC1)=C\CC[C@@]1(C)O[C@@H]21,4.33% (active)
4,[2H]c1nc(Nc2ncc(F)c(-c3cc(F)c4nc(C)n(C(C)C)c4c3)n2)c([2H])c([2H])c1CN1CCN(CC)CC1,33.2% (inactive)
5,COc1cc(-c2nc3sc(C)cn3c2/C=C2\C(=O)Nc3ccccc32)c(Br)c(OC)c1OC,52.9% (inactive)
6,CCCCCCCCN(CCCCCCCC)CC(O)c1cc(-c2ccccc2)nc2ccc(OC)cc12 (stereo not given),10.7% (inactive)
7,CN1C(=O)C2(NN=C(c3cccc4ccccc34)S2)c2ccccc21 (stereo not given),28.3% (inactive)
8,O=C(C[n+]1ccccc1Cl)c1ccc2c(c1)CCCC2,102% (inactive)
9,CN(C)CC/C=C1\c2ccccc2Sc2ccc(Cl)cc21,78.9% (inactive)
10,O=C(Nc1cccc([N+](=O)[O-])c1)Nc1cccc([N+](=O)[O-])c1,24.6% (inactive)
11,O=C1c2ccccc2C(=O)c2c(NCCN=Cc3c(O)ccc4ccccc34)cccc21,77% (inactive)
12,C[C@H]1C=C(C[C@@H](O)CCCCCCCCCC[C@@H](O)[C@H]2CCC(=O)O2)C(=O)O1,108% (inactive)
13,O=c1c2ccccc2sc2c(N3CCCC3)nc3ccccc3c12,94% (inactive)
14,CC(=S)Nc1ccccc1,99.4% (inactive)
15,O=C(Nc1cccc(-n2ccc3c(NC(=O)c4ccccc4)nccc32)c1)Nc1cc(C(F)(F)F)cc(C(F)(F)F)c1,5.94% (active)
16,c1ccc(-c2nc3sc(C(c4ccccc4)c4ccccc4)nn3c2-c2ccccc2)cc1,87.9% (inactive)
17,CC(CCC(=O)O)[C@H]1CCC2C3C(=O)C[C@@H]4CC(=O)CC[C@]4(C)C3CC(=O)[C@@]21C (stereo not given in full),105% (inactive)
18,COc1cc(C(=O)NNC(=O)c2ccccc2O)cc(OC)c1OC,105% (inactive)
19,CN[C@@H](CCCNC(N)=NC/C=C(/C)CCC=C(C)C)C(=O)N(C)[C@@H](CCCNC(N)=NCC=C(C)C)C(=O)N[C@H](C)[C@H](OS(=O)(=O)O)c1ccc(OS(=O)(=O)O)c(COS(=O)(=O)O)c1,113% (inactive)
20,N#CC1=C(N)Oc2c(ccc3ccccc23)C1c1cc(=O)oc2ccc(Cl)cc12 (stereo not given),25.8% (inactive)

row,Compound,growth
1,O=C(NC(=S)Nc1ccc(Cl)cc1)c1ccccc1,93.6% (inactive)
2,C#C[C@@]1(O)[C@@H](CO)O[C@@H](n2cc(C(F)(F)F)c3c(N)ncnc32)[C@@H]1O,3.11% (active)
3,COc1ccc(-c2nn(-c3ccc(NC(=O)c4cc(Cl)cc(Cl)c4)cc3)cc2-c2ccncc2)cc1Cl,21.7% (inactive)
4,Cc1ccn2cc(Cc3cc(=O)oc4c3ccc3ccccc34)c(=O)nc2c1,97.4% (inactive)
5,S=c1ssnc1-c1ccccn1,14.1% (inactive)
6,O=C(Nc1ccc(-n2cc(-c3ccncc3)c(-c3ccc(O)c(Cl)c3)n2)cc1)Nc1ccc(Cl)c(C(F)(F)F)c1,9.15% (active)
7,CCCCCCCCCCCCCCCCCCNCc1ccc(Cl)cc1,-87.1% (active)
8,CCN(CC)CCN1C(=O)c2c(c3c4ccccc4[nH]c3c3[nH]c4ccccc4c23)C1=O,59.4% (inactive)
9,CC(=O)CC/C=C(\C)[C@H](O)[C@H](C)C(=O)O[C@H]1C[C@H](C)C=C2C=C[C@@]3(C)O[C@@H](O)CC(=O)[C@]3(C)[C@H]21,0.209% (active)
10,O=C1OC(N(Cc2ccc(Cl)cc2)c2ccccc2)c2ccccc21 (stereo not given),104% (inactive)
11,CCCCOc1c(N)cccc1C(=O)OCCN(CC)CC,109% (inactive)
12,NS(=O)(=O)c1ccc(-n2nc(-c3ccc(Cl)cc3)ccc2=O)cc1,84.5% (inactive)
13,COc1ccc(-c2c(NC(=O)Nc3ccc(Cl)c(C(F)(F)F)c3)cnn2-c2ccc(S(N)(=O)=O)cc2)cc1,68.3% (inactive)
14,Cc1cc2c(cc1C)N(C(=O)CCl)CCN2C(=O)CCl,-64% (active)
15,O=C(Nc1ccc(-n2ccc3c(NC(=O)c4ccccc4)ncnc32)cc1)c1cccc(C(F)(F)F)c1,19.7% (inactive)
16,c1ccc2c(c1)Oc1cccnc1-n1nccc1-2,108% (inactive)
17,c1coc(CSc2ncnc3nc[nH]c23)c1,101% (inactive)
18,CCOc1ccc(NC(=O)Nc2cc(C(C)C)ccc2C)cc1,83.3% (inactive)
19,CCCOC(=O)c1ccc([N+](=O)[O-])o1,102% (inactive)
20,NC(N)=N/N=C/c1ccc([N+](=O)[O-])cc1,105% (inactive)
